# Screening data (PubChem)
# PLK1 inh = PLK1 (human) kinase inhibition; recombinant PLK1 kinase, TR-FRET peptide phosphorylation; inhibition, % at 10 µM; hit rate 0.53% among 97,000;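 active = inhibition of 50% or more in the single-concentration screen; inactive = inhibition below 50%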
# CYP2C19 inhib = inhibitors of human CYP2C19 | P33261 | CYP2C19 Supersomes, luciferin-H EGE luminescence, 30 min | inhibition, % at 5 µM | hit rate 21% among 96,000 | AID 778;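 active = CYP2C19 inhibition above a set limit at 5 µM in the primary screen, cut at about 50% in these data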
# Plk1 PBD FP = blocks phosphopeptide binding to human Plk1 polo box domain; P53350; Plk1 PBD phosphopeptide binding, fluorescence polarization; AID 693; hit rate 0.13% among 97,000; inhibition, %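 (tested at about 20 µM)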; in the data active = inhibition above about 34%, passing the limit was not always enough
# CYP2C9 activ = CYP2C9 (human) activation. recombinant CYP2C9, luciferin-H conversion, luminescence; active compounds read high; factor 1 = untreated enzyme, 0 = blocked. activation factor at 5 µM. hit rate 1.4% among 96,000. AID 1024;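 active = activation factor of 2 or more for CYP2C9 at a 5 µM dose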
# Target sequence (P11712 whole entry, looked up): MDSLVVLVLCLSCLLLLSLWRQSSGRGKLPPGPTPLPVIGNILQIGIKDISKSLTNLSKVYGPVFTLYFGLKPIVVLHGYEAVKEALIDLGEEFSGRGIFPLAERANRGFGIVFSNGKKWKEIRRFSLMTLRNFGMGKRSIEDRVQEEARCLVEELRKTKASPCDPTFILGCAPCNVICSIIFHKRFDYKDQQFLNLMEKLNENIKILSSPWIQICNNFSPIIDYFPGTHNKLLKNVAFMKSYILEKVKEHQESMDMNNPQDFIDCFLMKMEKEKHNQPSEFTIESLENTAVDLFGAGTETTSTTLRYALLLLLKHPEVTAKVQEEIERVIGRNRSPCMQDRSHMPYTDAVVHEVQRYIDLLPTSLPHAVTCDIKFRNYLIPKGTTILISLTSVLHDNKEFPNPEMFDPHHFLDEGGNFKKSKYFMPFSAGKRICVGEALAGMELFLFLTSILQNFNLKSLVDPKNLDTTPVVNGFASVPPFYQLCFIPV
# CYP2C19 activ = activators of human cytochrome P450 2C19 | recombinant CYP2C19, luciferin-H EGE luminescence; active compounds read high; 0 = fully inhibited enzyme, 1 = untreated enzyme | 96,000 tested, under 10 active | activation factor at 5 µM | P33261;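 active = activation factor of at least 2 at 5 µM in the primary screen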
# CYP2C9 inhib = human CYP2C9 inhibition. P11712. CYP2C9 Supersomes, luciferin-H conversion, luminescence. inhibition, % at 5 µM. hit rate 20% among 96,000. AID 777;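 active = blocking of liver enzyme CYP2C9 beyond about 50% at 5 µM, limit read from the data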
# A number is an active result; – = inactive; · = no result shown. The list is not random: actives were taken first. Their share in the collection is about 28%.
SMILES,PLK1 inh,CYP2C19 inhib,Plk1 PBD FP,CYP2C9 activ,CYP2C19 activ,CYP2C9 inhib
O=C(CN1C(=O)CCSc2ccccc21)N1CCC2(CC1)OCCO2,–,–,–,–,–,–
CN1CCC(O)(c2ccccc2)C2CCCC21 (stereo unspecified),–,–,–,–,–,–
Cc1c(C(=O)N2CCC3(CC2)OCCO3)sc2ncnc(N(C)c3ccccc3)c12,–,–,–,–,–,73.3
O=P(NS(=O)(=O)c1ccc(Cl)cc1)(Oc1ccccc1)Oc1ccccc1,–,·,–,·,·,·
CC(Cc1ccccc1)[n+]1cc(/N=C(\[O-])Nc2ccccc2)on1 (stereo unspecified),–,–,–,–,–,72.1
FC(F)(F)c1cccc(-n2nnnc2C2(N3CCOCC3)CCCCC2)c1,–,56.6,–,–,–,–
Oc1ccc(/C=N/NP(=S)(c2ccccc2)c2ccccc2)cc1O,–,90.2,–,–,–,98.8
O=P(Nc1ccccc1)(Nc1ccccc1)Oc1ccc(Cl)cc1,–,86.4,–,–,–,81.1
COc1ccc(C2NCc3ccccc3-n3cccc32)cc1 (stereo unspecified),–,–,–,–,–,–
Cc1ccc(C(=O)Nc2ccc(Cl)cc2C(=O)c2ccccc2)cc1,–,·,–,·,·,·
O=C(CCN1CCOCC1)NCC(=O)Nc1ccc(Br)cc1C(=O)c1ccccc1,–,–,–,–,–,–
CC(=O)Nc1ccc(OC(=O)N(C)c2ccccc2)cc1,–,–,–,–,–,–
CC(C)CCn1c(=O)c(C(=O)Nc2ccccc2S(N)(=O)=O)c(O)c2ccccc21,–,–,–,–,–,–
O=C(NCc1ccc(C(=O)N2CCC3(CC2)OCCO3)cc1)c1ccc2c(c1)OCO2,–,–,–,–,–,–
CC(=O)OC1N=C(c2ccc(Cl)cc2)c2cc(Br)ccc2NC1=O (stereo unspecified),–,–,–,–,–,–
COc1ccc2c(c1)c(C(=O)CN1CCC3(CC1)OCCO3)c(C)n2Cc1ccccc1,–,–,–,–,–,–
N=C1c2ccccc2CN1NC(=O)c1ccc(F)cc1,–,–,–,–,–,–
Oc1c(Br)cc(Br)cc1CN1CCN(Cc2ccccc2)CC1,–,73.8,–,–,–,–
CCCCCCCSc1cc(OC)c(CCNC)cc1OC,–,80.6,–,–,–,–
COc1ccc(Br)cc1CN1CCN(C(=O)Cc2ccccc2)CC1,–,87.8,–,–,–,81.1
O=c1c2ccccc2nc(-c2ccoc2)n1-c1ccccc1Cl,–,–,–,–,–,–
COC(=O)C1C2c3ccccc3OC1(C)N=c1s/c(=C/c3cnn(C)c3C)c(=O)n12 (stereo unspecified),–,–,–,–,–,68.4
Cc1c(C(=O)N2CCC3(CC2)OCCO3)oc2ccccc12,–,97.6,–,–,–,–
CCn1cc(C(=O)c2ccccc2)c2ccccc21,–,–,–,2.5,–,–
C=CCn1c(O)c(C(CC)=NC2CC2)c(=O)[nH]c1=O,–,–,–,–,–,–
SMILES,PLK1 inh,CYP2C19 inhib,Plk1 PBD FP,CYP2C9 activ,CYP2C19 activ,CYP2C9 inhib
O=c1cccc2n1CC1CC2CN(Cc2cccc(Cl)c2Cl)C1 (stereo unspecified),·,88.5,·,–,–,–
CCC(=NC1CC1)c1c(O)n(C2CCCCC2)c(=O)[nH]c1=O,–,98.8,–,–,–,–
Cc1ccc(N(C)C(=O)Oc2ccc(C(=O)c3ccc(Cl)cc3)cc2)cc1,–,50.4,–,–,–,59.7
N=c1sc2c(n1Cc1ccccc1)CCCC2,–,–,–,–,–,–
O=C(Cc1ccc(Br)cc1)N1CCN(Cc2ccccc2)CC1,–,83.6,–,–,–,86.7
Oc1ccc(/C=N/NP(=S)(c2ccccc2)c2ccccc2)c(O)c1O,–,82.9,–,–,–,96.5
Cc1ccc(S(=O)(=O)Nc2cc(C(=O)N3CCC4(CC3)OCCO4)ccc2N2CCCCC2)cc1,–,54.3,–,–,–,62.6
CCN1CCN(Cc2cc(Br)cc(OC)c2O)CC1,–,–,–,–,–,–
CC1=C(C(=O)N2CCC3(CC2)OCCO3)C2(CCC(C)CC2)OC1=O (stereo unspecified),–,92.7,–,–,–,–
Cc1ccc(N)c(C(=O)c2ccccc2)c1,–,84.8,–,–,–,–
COc1ccc(-c2nc3ccccc3c(=O)n2-c2cccnc2)cc1,–,–,–,–,–,–
O=C1C2CCCN2C(c2ccncc2)N1c1ccc(Cl)c(Cl)c1 (stereo unspecified),–,67.8,–,–,–,88.3
O=C(c1ccccc1)c1cn(CC(=O)N2CCOCC2)c2ccccc12,–,–,–,–,–,53.1
Cc1ccc(C(c2nnnn2Cc2ccccc2)N2CC=C(c3ccc(F)cc3)CC2)cc1 (stereo unspecified),–,70.1,–,–,–,50.5
Cc1cccc(-n2c(CN3C(=O)c4ccccc4C3=O)nc3ccccc3c2=O)n1,–,·,–,·,·,·
CN(C)CC#CCOCCOCCC#N,–,–,–,–,–,–
CC(C)N1C(=O)CCC1C(=O)N1CCC2(CC1)OCCO2 (stereo unspecified),–,–,–,–,–,–
COc1cc(C2NCc3ccccc3-n3cccc32)ccc1O (stereo unspecified),–,73.0,–,–,–,66.1
O=c1[nH]c(=O)n(-c2ccccc2Cl)c(O)c1C=NCCN1CCCCC1,–,–,–,–,–,–
CCN(CC)CCN=C(C)c1c(O)n(-c2ccccc2OC)c(=O)[nH]c1=O,–,–,–,–,–,–
CC(=O)C1C2c3ccccc3OC1(C)N=c1s/c(=C/c3cnn(C)c3)c(=O)n12 (stereo unspecified),–,–,–,–,–,–
CCN1CCC(O)(c2ccccc2)C(C(=O)c2ccccc2)C1 (stereo unspecified),–,·,–,·,·,·
O=c1cccc2n1CC1CC2CN(Cc2c(F)cccc2Cl)C1 (stereo unspecified),·,98.7,·,–,–,55.1
CCN(CC)CC(=O)Nc1ccc(Cl)cc1C(=O)c1ccccc1,–,·,–,·,·,·
O=C(CCN1C(=O)COc2ccccc21)N1CCC2(CC1)OCCO2,–,86.9,–,–,–,–
SMILES,PLK1 inh,CYP2C19 inhib,Plk1 PBD FP,CYP2C9 activ,CYP2C19 activ,CYP2C9 inhib
O=C(CSc1ccccc1)N1CCC2(CC1)OCCO2,–,98.1,–,–,–,–
CC(C(=O)Nc1ccc(Br)cc1C(=O)c1ccccc1)N1CCOCC1 (stereo unspecified),–,60.6,–,–,–,54.8
O=C1C2CCCN2C(c2ccc(Cl)c(Cl)c2)N1c1ccccn1 (stereo unspecified),–,·,–,·,·,·
O=C1C2CCCN2C(c2cccnc2)N1c1ccc(Cl)c(Cl)c1 (stereo unspecified),–,–,–,–,–,–
Cc1sc2ncn(CC(=O)N3CCC4(CC3)OCCO4)c(=O)c2c1C,·,–,·,–,–,–
CCCCCSc1cc(OC)c(CCNC)cc1OC,–,62.4,–,–,–,–
